Measurements from PubChem BioAssay (EPA / NIEHS).
Several values for one entry are separate records, joined by “and”; a condition that tells them apart may be missing. Equal entries are not always repeated. Results filed as inconclusive are left out. Some compounds were tested as several samples or in several runs, with calls that do not always agree. Activity calls are given as the source filed them. Rule for the calls, unless noted: active = hit-call score of the fitted dose curve at least 0.9, where 1 is the maximum; inactive = score below 0.9.

Legend:
[1] = read-out: E-selectin (Homo sapiens) (UniProt P16581); assay: BSK_SAg_Eselectin: BioMAP Diversity Plus: SAg Assay for Eselectin Biomarker Activity (AID 2283091); conditions: primary human HUVEC with PBMC; actives raise or lower the signal
In short: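 Endpoint values derive from bidirectional fitting relative to DMSO, using ELISA-measured E-selectin in a human vascular co-culture (umbilical vein endothelium plus PBMC) sampled 24 h after dosing.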

[2] = read-out: Monokine induced gamma interferon (MIG), CXCL9 (gene 4283); assay: BSK_SAg_MIG: BioMAP Diversity Plus: SAg Assay for Monokine induced gamma interferon (MIG) Biomarker Activity (AID 2283092); conditions: primary human HUVEC with PBMC; actives raise or lower the signal
In short: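 Measures CXCL9 protein by ELISA in a human vascular primary-cell co-culture (umbilical vein endothelium with PBMC) 24 h after chemical addition. Activity is scored up or down from the DMSO control.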

[3] = BSK_SAg_PBMCCytotoxicity: PBMC Cytotoxicity Assessment in the BioMAP Diversity Plus: SAg Assay (AID 2283093); conditions: primary human HUVEC with PBMC;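 note: PBMC viability measured as Alamar Blue reduction fluorescence at 546/580 nm; fitted both ways against DMSO so a hit may be loss or gain of signal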;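 for AC50: PBMC superantigen activated with SEB plus TSST-1 one hour after compound addition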
In short: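 Alamar Blue reduction (6 h, ex/em 546/580 nm) read after 90 h culture of PBMC pre-dosed 1 h then stimulated with SEB plus TSST-1, 20 ng/mL each. Gain or loss of signal fitted relative to DMSO.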

[4] = read-out: Interleukin-8 (IL8), CXCL8 (gene 3576); assay: BSK_SAg_IL8: BioMAP Diversity Plus: SAg Assay for Interleukin-8 (IL8) Biomarker Activity (AID 2283094); conditions: primary human HUVEC with PBMC; actives raise or lower the signal
In short: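 HUVEC/PBMC co-culture, 24 h post-dose; IL-8 by ELISA. Gain or loss of signal fitted bidirectionally vs DMSO baseline.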

[5] = BSK_SAg_Proliferation: Cell Proliferation Assessment in the BioMAP Diversity Plus: SAg Assay (AID 2283095); conditions: primary human HUVEC with PBMC;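 note: relative cell number as total protein by SRB absorbance in sub-confluent culture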
In short: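 HUVEC/PBMC co-culture, 96-well. TCA-fixed (10%), 0.1% SRB stain, A560 at 96 h. Protein content used as viability readout; bidirectional fitting vs DMSO control.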

[6] = BSK_SAg_SRB: Viability Assessment in the BioMAP Diversity Plus: SAg Assay (AID 2283096); conditions: primary human HUVEC with PBMC;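 note: cells read one day after compound addition; hits may be either gain or loss of signal compared with DMSO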
In short: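 SRB absorbance at 560 nm served as the viability read-out. Cells (HUVEC plus peripheral blood mononuclear cells) were TCA-fixed and stained 24 h post-dosing; activity fitted in both directions against DMSO controls.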

[7] = target: human CYP2A6, CYP2A6 (gene 1548) (UniProt P11509); assay: NVS_ADME_hCYP2A6: NovaScreen (NVS) CYP450-related Enzyme Activity (ADME) Assay for human CYP2A6 (AID 2283099; active = hit-call score of the fitted dose curve at least 0.9, where 1 is the maximum)
In short: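 Loss of fluorescence signal relative to acetonitrile vehicle reported CYP2A6 inhibition in a cell-free system using insect-cell-derived enzyme. Readings were taken at 0.5 h; top concentration in follow-up dose series was 20 uM.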

[8] = target: human CYP1A1, CYP1A1 (gene 1543) (UniProt P04798); assay: NVS_ADME_hCYP1A1: NovaScreen (NVS) CYP450-related Enzyme Activity (ADME) Assay for human CYP1A1 (AID 2283100; active = hit-call score of the fitted dose curve at least 0.9, where 1 is the maximum)
In short: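 Inhibition of recombinant CYP1A1 turnover was assessed fluorometrically in a biochemical format 1 h after compound exposure. Testing began at 10 uM in duplicate and progressed to concentration series reaching 20 uM, with on-plate positive and negative controls.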

Measured: AC50

Chain of E-selectin (Homo sapiens) (P16581 whole entry, looked up): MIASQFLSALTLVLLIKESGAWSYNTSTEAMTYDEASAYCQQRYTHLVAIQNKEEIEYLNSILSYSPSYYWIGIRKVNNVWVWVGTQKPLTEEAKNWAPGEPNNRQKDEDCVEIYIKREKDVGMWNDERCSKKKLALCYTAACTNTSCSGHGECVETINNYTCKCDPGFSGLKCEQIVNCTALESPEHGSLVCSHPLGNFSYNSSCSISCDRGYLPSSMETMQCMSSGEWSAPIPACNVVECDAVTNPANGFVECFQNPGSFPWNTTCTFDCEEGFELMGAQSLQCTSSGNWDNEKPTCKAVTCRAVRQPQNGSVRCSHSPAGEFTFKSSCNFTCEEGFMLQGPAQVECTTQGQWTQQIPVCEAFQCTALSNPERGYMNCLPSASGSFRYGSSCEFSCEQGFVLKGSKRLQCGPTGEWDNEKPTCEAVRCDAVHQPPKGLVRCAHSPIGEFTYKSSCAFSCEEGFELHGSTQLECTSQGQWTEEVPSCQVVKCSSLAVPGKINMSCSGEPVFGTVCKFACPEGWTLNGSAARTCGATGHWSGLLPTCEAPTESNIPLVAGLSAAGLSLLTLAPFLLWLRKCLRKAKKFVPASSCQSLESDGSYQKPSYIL
Chain of human CYP1A1, CYP1A1 (gene 1543) (P04798 whole entry, looked up): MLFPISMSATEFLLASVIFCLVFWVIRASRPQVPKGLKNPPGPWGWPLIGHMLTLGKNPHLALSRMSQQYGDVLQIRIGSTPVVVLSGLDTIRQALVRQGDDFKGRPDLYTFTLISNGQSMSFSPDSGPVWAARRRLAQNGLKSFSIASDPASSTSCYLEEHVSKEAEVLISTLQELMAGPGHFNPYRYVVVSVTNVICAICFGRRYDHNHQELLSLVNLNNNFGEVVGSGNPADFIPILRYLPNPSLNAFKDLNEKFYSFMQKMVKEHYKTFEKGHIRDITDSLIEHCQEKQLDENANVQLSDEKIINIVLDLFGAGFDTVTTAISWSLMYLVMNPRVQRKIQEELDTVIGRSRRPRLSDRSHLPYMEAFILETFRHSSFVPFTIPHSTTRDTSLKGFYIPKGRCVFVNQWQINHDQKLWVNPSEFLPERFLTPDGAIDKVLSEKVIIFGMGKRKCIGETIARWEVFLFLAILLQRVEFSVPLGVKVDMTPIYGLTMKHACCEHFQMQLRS
Chain of human CYP2A6, CYP2A6 (gene 1548) (P11509 whole entry, looked up): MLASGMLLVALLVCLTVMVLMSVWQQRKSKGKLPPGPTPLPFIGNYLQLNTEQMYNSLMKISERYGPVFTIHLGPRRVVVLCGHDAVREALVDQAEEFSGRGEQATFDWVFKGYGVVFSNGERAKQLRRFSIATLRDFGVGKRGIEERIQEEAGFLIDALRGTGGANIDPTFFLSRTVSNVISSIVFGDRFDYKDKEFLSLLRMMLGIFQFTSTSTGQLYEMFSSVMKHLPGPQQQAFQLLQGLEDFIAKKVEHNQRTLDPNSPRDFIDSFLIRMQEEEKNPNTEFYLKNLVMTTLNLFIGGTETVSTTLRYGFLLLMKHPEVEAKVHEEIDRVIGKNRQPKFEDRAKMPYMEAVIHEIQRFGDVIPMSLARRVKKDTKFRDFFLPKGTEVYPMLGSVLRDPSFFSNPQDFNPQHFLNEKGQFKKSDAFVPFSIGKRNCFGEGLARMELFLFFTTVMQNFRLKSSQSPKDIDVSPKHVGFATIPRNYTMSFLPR

CCC[CH2][Sn]([Cl])([CH2]CCC)[CH2]CCC
active: [1] 0.148 µM | [2] 0.148 µM | [3] 0.148 µM | [4] 0.148 µM | [5] 0.148 µM | [6] 0.148 µM

CC(O)CCO (configuration not stated)
not listed: [7] | [8]
inactive: all other assays above

O=C1CCCO1
not listed: [7] | [8]
inactive: all other assays above

Nc1ccc(Cl)cc1N
active: [1] 8.35 µM
not listed: [7] | [8]
inactive: all other assays above

C1=Cc2cccc3cccc1c23
not listed: [7] | [8]
inactive: all other assays above

CCCCC(CC)COC(=O)c1ccc(C(=O)OCC(CC)CCCC)c(C(=O)OCC(CC)CCCC)c1 (configuration not stated)
not listed: [7] | [8]
inactive: all other assays above

ClC1=C(Cl)[C@]2(Cl)[C@H]3[C@H]([C@@H]4C=C[C@H]3C4)[C@@]1(Cl)C2(Cl)Cl
active: [1] 32.7 µM | [2] 35 µM | [3] 15.4 µM | [4] 30.9 µM | [5] 15 µM | [6] 25.8 µM

C[C@]12C=CC3=C4CCC(=O)C=C4CC[C@H]3[C@@H]1CC[C@@H]2O
active: [6] 7.24 µM
not listed: [7] | [8]
inactive: all other assays above

ClC1=C(Cl)C2(Cl)C3C(Cl)C=CC3C1(Cl)C2(Cl)Cl (configuration not stated)
active: [1] 31.1 µM | [2] 36.8 µM | [3] 13 µM | [4] 27.9 µM | [5] 10.9 µM | [6] 31.7 µM

OCCCBr
not listed: [7] | [8]
inactive: all other assays above

CCCCOC(=O)c1ccccc1C(=O)OCc1ccccc1
inactive: [1] | [2] | [3]
active: [4] 20 µM | [5] 20 µM | [6] 10.8 µM

O=[N+]([O-])c1ccc(Oc2ccc(Cl)cc2Cl)cc1
inactive: [2] | [3] | [6]
active: [1] 27.4 µM | [4] 33.9 µM | [5] 32 µM

CCN(CC)N=O
not listed: [7] | [8]
inactive: all other assays above

CCC(C)c1ccc(O)cc1 (configuration not stated)
not listed: [7] | [8]
inactive: all other assays above

CCNS(=O)(=O)C(F)(F)C(F)(F)C(F)(F)C(F)(F)C(F)(F)C(F)(F)C(F)(F)C(F)(F)F
inactive: [1] | [2] | [3] | [4] | [6]
active: [1] 30 µM | [2] 49.1 µM | [3] 48 µM | [4] 30 µM | [5] 19.3 µM and 45 µM and 23.6 µM | [6] 43.3 µM and 51.2 µM

N#CC(Br)Br
not listed: [7] | [8]
inactive: all other assays above

c1ccc(C2CO2)cc1 (configuration not stated)
not listed: [7] | [8]
inactive: all other assays above

CCCSC(=O)N(CCC)CCC
not listed: [7] | [8]
inactive: all other assays above

CN(C)c1ccc(C(=O)c2ccc(N(C)C)cc2)cc1
inactive: [1] | [2] | [3] | [4]
active: [5] 0.578 µM | [6] 14.6 µM

Nc1cc(Cl)cc(C(=O)O)c1Cl
not listed: [7] | [8]
inactive: all other assays above

[O-][Cl+]O
not listed: [7] | [8]
inactive: all other assays above

CCC12COCN1COC2
not listed: [7] | [8]
inactive: all other assays above

CCN(CC)CCO
not listed: [7] | [8]
inactive: all other assays above

O=C(Oc1ccc(Br)cc1)N1CCN2CCC1CC2
not listed: [7] | [8]
inactive: all other assays above

CC(C)(C)OOC(C)(C)CCC(C)(C)OOC(C)(C)C
not listed: [7] | [8]
inactive: all other assays above

c1ccc2c(c1)oc1ccccc12
not listed: [7] | [8]
inactive: all other assays above

O=Cc1ccco1
not listed: [7] | [8]
inactive: all other assays above

CC(C)(O)c1cnn2c(-c3ccc(F)c(-c4c(F)cccc4C#N)c3)cnc2n1
active: [3] 7.8 µM | [4] 4.31 µM
inactive: [1] | [2] | [5] | [6]

Brc1ccc(Oc2ccccc2)cc1
not listed: [7] | [8]
inactive: all other assays above

CC(C)COC(=O)c1ccccc1C(=O)OCC(C)C
inactive: [2] | [4] | [6]
active: [1] 20 µM | [3] 37 µM | [5] 30.3 µM

Cc1ccc([N+](=O)[O-])cc1
not listed: [7] | [8]
inactive: all other assays above

C=CCc1ccc2c(c1)OCO2
not listed: [7] | [8]
inactive: all other assays above

OCCCl
not listed: [7] | [8]
inactive: all other assays above

COC(=O)Nc1nc2ccccc2[nH]1
active: [5] 11.2 µM | [6] 9.84 µM
inactive: [1] | [2] | [3] | [4]

Cc1ccc(N)cc1
not listed: [7] | [8]
inactive: all other assays above

CC(C)N(Cc1ccccc1)C(=O)C(C)(C)C
not listed: [7] | [8]
inactive: all other assays above

CO[C@@H]1[C@H](OC(=O)NC(=O)CCl)CC[C@]2(CO2)[C@H]1[C@@]1(C)O[C@@H]1CC=C(C)C
inactive: [2] | [3] | [6]
active: [1] 3.89 µM | [4] 2.58 µM | [5] 2.45 µM

O=P(OCCCl)(OCCCl)OCCCl
not listed: [7] | [8]
inactive: all other assays above

N#CC(Br)(Br)C(N)=O
not listed: [7] | [8]
inactive: all other assays above

[As]#[In]
not listed: [7] | [8]
inactive: all other assays above

Clc1ccc(C(c2ccc(Cl)cc2)C(Cl)Cl)cc1
active: [1] 28.9 µM | [2] 35.6 µM | [3] 14.3 µM | [4] 29 µM | [5] 11.4 µM | [6] 29.5 µM

Oc1ccccc1Cl
not listed: [7] | [8]
inactive: all other assays above

CCCCCOC(=O)c1ccccc1C(=O)OCCCCC
active: [1] 32.4 µM | [4] 30.8 µM | [5] 31.9 µM | [6] 32.4 µM
inactive: [2] | [3]

c1ccc(N=Nc2ccccc2)cc1
not listed: [7] | [8]
inactive: all other assays above

Clc1ccc(Cl)c(Cl)c1
not listed: [7] | [8]
inactive: all other assays above

Cc1ccc(N)c(N)c1
active: [1] 4.36 µM
not listed: [7] | [8]
inactive: all other assays above

Cn1cc(-c2ccccc2)c(=O)c(-c2cccc(C(F)(F)F)c2)c1
not listed: [7] | [8]
inactive: all other assays above

CN(C)[C@@H]1C(=O)C(C(N)=O)=C(O)[C@@]2(O)C(=O)C3=C(O)c4c(O)cccc4[C@@](C)(O)[C@H]3C[C@@H]12
not listed: [7] | [8]
inactive: all other assays above

ClCCOCCCl
not listed: [7] | [8]
inactive: all other assays above

CCOc1cccc(C2(N3CCN(c4ccccc4)CC3)CCC(C)CC2)c1 (configuration not stated)
not listed: [7] | [8]
inactive: all other assays above

CN(C)c1ccccc1
not listed: [7] | [8]
inactive: all other assays above

CC(C)(C)OOC(=O)c1ccccc1
not listed: [7] | [8]
inactive: all other assays above

CCCCCCCCOC(=O)c1ccc(C(=O)OCCCCCCCC)c(C(=O)OCCCCCCCC)c1
not listed: [7] | [8]
inactive: all other assays above

OCCOCCO
not listed: [7] | [8]
inactive: all other assays above

CN(C)C(=O)Nc1ccc(Cl)cc1
active: [5] 20 µM
not listed: [7] | [8]
inactive: all other assays above

O=[N+]([O-])C(Br)(CO)CO
active: [1] 24.7 µM | [2] 39.1 µM | [3] 22.5 µM | [4] 27.6 µM | [5] 8.35 µM | [6] 30.6 µM | [8] 12.7 µM
inactive: [7]

Oc1ccc2ccc3cccc4ccc1c2c34
active: [1] 30.7 µM | [2] 36.7 µM | [3] 8.38 µM | [4] 36.1 µM | [5] 6.09 µM | [6] 30.4 µM | [8] 2.84 µM

CC(C)(OOC(C)(C)c1ccccc1)c1ccccc1
active: [1] 37 µM | [2] 31.3 µM | [3] 27 µM | [4] 30.2 µM | [5] 16.4 µM | [6] 32.7 µM
inactive: [7]
